Our source for the growth values is PubChem BioAssay (NCI).

About 83,000 compounds went through this panel and 20% of them were active in at least one assay; those are over-represented in the sample as a whole.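 Activity criterion: percent growth below 10, measured after cells in 96-well plates were exposed to a single compound concentration for 48 hours.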 Activity calls are given as the source filed them.

This experiment concerns MDA-MB-468 breast. Kind of experiment: NCI-60 one-dose screen, 48 h (100 = growth as untreated, 0 = no growth, -100 = all killed). The note with it: 10 µM unless noted.
For `O=S(=O)(NCCNc1nccc(-c2c(-c3ccc(F)c(O)c3)nc3sccn23)n1)c1ccc(F)cc1`, the growth was 29.3% (inactive).
In the case of `CN1CCN(c2ccc3nc4c(nc3c2C(F)(F)F)C(=O)c2ncccc2C4=O)CC1` it was -62.4% (active).
In the case of `COc1cc(-c2nn(C(C)(C)C)cc2-c2ccnc(NCCCNS(=O)(=O)c3ccc(F)cc3)n2)ccc1Cl` it was 72.9% (inactive); in that of `Cc1ccc([C@@H]2C[C@H](O)Cc3ccccc3N2)s1`, 124% (inactive).
In the case of `Cc1ccc(Cn2c(O)c(N=NC(=O)c3ccc(S(N)(=O)=O)cc3)c3ccccc32)cc1` it was 100% (inactive).
For the molecule `CC1=C(C(=O)/C=C/c2c[nH]c3ccccc23)C(c2ccccc2)NC(=S)N1` (stereo unspecified), the growth was 102% (inactive).
For the molecule `Cc1cccc(NC(=O)c2sc3nc4c(cc3c2N)CN(Cc2ccccc2)CC4)c1C`, the growth was 24.4% (inactive).
In the case of `Cc1ccc2c(C(C[N+](=O)[O-])c3ccccc3F)c(-c3ccccc3)[nH]c2c1` (stereo unspecified) it was 10.5% (inactive); in that of `CCN1C(=O)N(CC)C2C1NN=c1s/c(=C\c3cnc(C)n3C)c(=O)n12` (stereo unspecified), -12.2% (active); in that of `COc1cc2c(cc1O)CC[C@@H]1[C@@H]2CC[C@]2(C)[C@@H](OCCCN(C)C)CC[C@@H]12`, -58.5% (active).
As to `c1ccc(CNc2ncnc3scc(-c4cccs4)c23)nc1`, the growth was 12% (inactive).
In the case of `CN1c2ccccc2C(C)(C)C12C=Cc1cc(O)ccc1O2` (stereo unspecified) it was 4.08% (active).
In the case of `Cc1cc2c(C(C)C)c(O)c(O)c(C=Nc3ccccc3[N+](=O)[O-])c2c(O)c1-c1c(C)cc2c(C(C)C)c(O)c(O)c(C=Nc3ccccc3[N+](=O)[O-])c2c1O` it was 80.5% (inactive); in that of `O=C(/C=C/c1c[nH]c2ccccc12)c1cc2ccccc2o1`, 121% (inactive); in that of `COc1ccc(-c2c(-c3cc4c(c(OC)c3OC)OCO4)noc2N)cc1`, -6.43% (active).
For the molecule `CCNC(=O)N1CCc2cc(OC)c(OCCc3ccc(OC)nc3)cc2C1c1ccc(C)cc1C` (stereo unspecified), the growth is 8.04% (active).
In the case of `COC(=O)c1ccc(NC(=S)N2CCc3ccc([N+](=O)[O-])cc3C2)cc1O` it was 94.2% (inactive); in that of `O=C(Cn1cc(CN2C(=O)c3ccccc3S2(=O)=O)nn1)Nc1cccc(Cl)c1`, 101% (inactive); in that of `Cc1ccc2c(n1)C(=O)C(Cl)=C(Nc1ccc(C(C)C)cc1)C2=O`, -44.8% (active).
In the case of `CCN(c1ccc(C(=O)N2CCN(c3ccccc3)CC2)cc1)S(C)(=O)=O` it was 92.5% (inactive); in that of `NC(=O)c1cc(I)ccc1NC(=O)/C=C/c1ccccc1Cl`, 17.3% (inactive).
As for `O=c1[nH]c2ccc(Cl)cc2c2ccccc12`, the growth is 68.1% (inactive).
In the case of `COc1ccc(C2CC(=O)Nc3c2c(C)nn3-c2nc3ccccc3[nH]2)cc1` (stereo unspecified) it was 101% (inactive).
Take `O=C(COc1ccc(/C=C2\Cc3ccccc3C2=O)cc1)c1ccc(Cl)cc1`: the growth was 111% (inactive).
In the case of `O=C(Nc1nc(-c2ccc(Cl)cc2)cs1)c1cc(-c2ccc(Br)cc2)nc2ccc(Cl)cc12` it was 98.7% (inactive); in that of `CCCCC1(O)CCCCC1`, 94.9% (inactive).
